Experimental data reported in PubChem BioAssay AID651919 (Sanford-Burnham Center for Chemical Genomics, 2012).
Values joined by “and” are separate entries in the source; they are usually repeats but may differ in a detail not shown here. Equal values may be shown once.

biological target: C-X-C chemokine receptor type 6 (Homo sapiens) (UniProt O00574); experiment: CXCR6 and CXCR5 receptor antagonist panel, profiling panel, selectivity assay for CXCR6 antagonist project, cell-based, CHO-K1 PathHunter beta-arrestin, luminescence, set 4 (AID 651919); conditions: run 2, at 79 µM (top of the series)
Sequence (O00574 whole entry, looked up): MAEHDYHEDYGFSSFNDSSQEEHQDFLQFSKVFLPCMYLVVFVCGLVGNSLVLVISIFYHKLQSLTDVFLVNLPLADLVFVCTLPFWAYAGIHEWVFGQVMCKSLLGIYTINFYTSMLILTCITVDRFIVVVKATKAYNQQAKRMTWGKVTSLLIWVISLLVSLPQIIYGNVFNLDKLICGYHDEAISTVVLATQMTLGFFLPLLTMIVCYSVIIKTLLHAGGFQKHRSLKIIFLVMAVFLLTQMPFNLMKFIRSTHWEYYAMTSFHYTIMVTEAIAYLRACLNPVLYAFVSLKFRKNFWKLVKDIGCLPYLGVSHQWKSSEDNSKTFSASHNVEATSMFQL

Compared with `COc1cc(C(=O)NC2CC3CCCC(C2)N3CC(=O)Nc2ccc(F)cc2)cc(OC)c1OC` (centres undefined), `COc1cc(C(=O)NC2CC3CCCC(C2)N3CC(=O)Nc2ccc(C)cc2)cc(OC)c1OC` (centres undefined) is lower in inhibition: 81.3% for the first, 77.6% for the second.

First: COc1ccc(C(=O)NC2CC3CCCC(C2)N3CC(=O)Nc2ccc(Cl)cc2)cc1 (centres undefined)
Second: COc1ccc(C(=O)NC2CC3CCCC(C2)N3CC(=O)Nc2ccc(F)cc2)cc1 (centres undefined)
The inhibition of the first is lower: -10.3% for the first, -0.539% for the second.

Going from `O=C(CN1C2CCCC1CC(NC(=O)c1ccc3c(c1)OCO3)C2)Nc1ccc(F)cc1` (centres undefined) to `Cc1ccc(NC(=O)CN2C3CCCC2CC(NC(=O)c2ccc4c(c2)OCO4)C3)cc1` (centres undefined), the inhibition rises from -2.79% to 5.62%.

First: COc1cccc(C(=O)NC2CC3CCCC(C2)N3CC(=O)Nc2ccc(C)cc2)c1 (centres undefined)
Second: COc1cccc(C(=O)NC2CC3CCCC(C2)N3CC(=O)Nc2ccc(F)cc2)c1 (centres undefined)
The inhibition of the first is higher: 3.25% for the first, 2.48% for the second.

Compared with `COc1ccc(NC(=O)CN2C3CCCC2CC(NC(=O)c2ccc(OC)c(OC)c2)C3)cc1` (centres undefined), `COc1ccc(C(=O)NC2CC3CCCC(C2)N3CC(=O)Nc2ccc(C)cc2)cc1OC` (centres undefined) is higher in inhibition: -3.76% for the first, 4.86% for the second.

Compared with `COc1ccc(C(=O)NC2CC3CCCC(C2)N3CC(=O)Nc2ccc(F)cc2)cc1OC` (centres undefined), `COc1ccc(C(=O)NC2CC3CCCC(C2)N3CC(=O)Nc2ccc(Cl)cc2)cc1OC` (centres undefined) is lower in inhibition: 29.3% for the first, 14.6% for the second.

Going from `COc1cc(OC)cc(C(=O)NC2CC3CCCC(C2)N3CC(=O)Nc2ccccc2)c1` (centres undefined) to `COc1cc(OC)cc(C(=O)NC2CC3CCCC(C2)N3CC(=O)Nc2ccc(Cl)cc2)c1` (centres undefined), the inhibition falls from 3.13% to -8.8%.

Compared with `COc1ccc(NC(=O)CN2C3CCCC2CC(NC(=O)c2cccc(OC)c2)C3)cc1` (centres undefined), `COc1cccc(C(=O)NC2CC3CCCC(C2)N3CC(=O)Nc2ccc(Cl)cc2)c1` (centres undefined) is lower in inhibition: -0.0157% for the first, -8.76% for the second.

First: COc1ccc(NC(=O)CN2C3CCCC2CC(NC(=O)c2ccc4c(c2)OCO4)C3)cc1 (centres undefined)
Second: O=C(CN1C2CCCC1CC(NC(=O)c1ccc3c(c1)OCO3)C2)Nc1ccc(Cl)cc1 (centres undefined)
The inhibition of the first is higher: 4.54% for the first, -3.16% for the second.

Going from `COc1ccc(C(=O)NC2CC3CCCC(C2)N3CC(=O)Nc2ccccc2)cc1` (centres undefined) to `COc1cccc(C(=O)NC2CC3CCCC(C2)N3CC(=O)Nc2ccccc2)c1` (centres undefined), the inhibition rises from 8.56% to 8.64%.

Compared with `COc1ccc(C(=O)NC2CC3CCCC(C2)N3CC(=O)Nc2ccccc2)cc1OC` (centres undefined), `O=C(CN1C2CCCC1CC(NC(=O)c1ccc3c(c1)OCO3)C2)Nc1ccccc1` (centres undefined) is lower in inhibition: 30.3% for the first, 5.06% for the second.

Going from `COc1cc(OC)cc(C(=O)NC2CC3CCCC(C2)N3CC(=O)Nc2ccc(C)cc2)c1` (centres undefined) to `COc1cc(OC)cc(C(=O)NC2CC3CCCC(C2)N3CC(=O)Nc2ccc(F)cc2)c1` (centres undefined), the inhibition falls from 55.4% to -4.2%.

Going from `COc1ccc(NC(=O)CN2C3CCCC2CC(NC(=O)c2ccc(OC)cc2)C3)cc1` (centres undefined) to `COc1ccc(C(=O)NC2CC3CCCC(C2)N3CC(=O)Nc2ccc(C)cc2)cc1` (centres undefined), the inhibition rises from 4.54% to 6.15%.

Going from `O=C(CN1C2CCCC1CC(NC(=O)c1ccccc1)C2)Nc1ccccc1` (centres undefined) to `COc1ccc(NC(=O)CN2C3CCCC2CC(NC(=O)c2cc(OC)cc(OC)c2)C3)cc1` (centres undefined), the inhibition falls from 7.76% to -0.62%.

Compared with `COc1ccccc1NC(=O)CN1C2CCCC1CC(NC(=O)c1cc(OC)c(OC)c(OC)c1)C2` (centres undefined), `COc1ccc(NC(=O)CN2C3CCCC2CC(NC(=O)c2cc(OC)c(OC)c(OC)c2)C3)cc1` (centres undefined) is lower in inhibition: 98.2% for the first, 61.4% for the second.

First: COc1cc(C(=O)NC2CC3CCCC(C2)N3CC(=O)Nc2ccc(Cl)cc2)cc(OC)c1OC (centres undefined)
Second: COc1ccc(CN2C3CCCC2CC(NC(=O)c2cc(OC)c(OC)c(OC)c2)C3)cc1 (centres undefined)
The inhibition of the first is higher: 90.4% for the first, 56.8% for the second.

`COc1cc(C(=O)NC2CC3CCCC(C2)N3CC(=O)Nc2ccccc2)cc(OC)c1OC` (centres undefined) was tested, and the inhibition was 94% and 90.4%.
`COc1cc(C(=O)NC2CC3CCCC(C2)N3CC(=O)Nc2ccccc2Cl)cc(OC)c1OC` (centres undefined) was tested, and the inhibition was 100% and 99.1%.
